We go through 25 compounds from PubChem BioAssay (NCI).

Compounds without any hit were thinned out: in the full panel of roughly 83,000, 20% have a hit.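 Interpretation: 100, growth as untreated; towards 0, rising growth inhibition; 0, no net growth; 0 to -100, cell death. Compounds scoring below 10 were considered active.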 A number with no mark means an inactive call. Active and inactive are the calls of the source.

Among the test systems are BT-549 breast; MDA-MB-435 melanoma; SW-620 colon; MCF7 breast; HCT-116 colon; HCC-2998 colon; KM12 colon.
What all share (test): NCI-60 one-dose screen, 48 h (100 = growth as untreated, 0 = no growth, -100 = all killed)
Holding throughout (details): 10 µM unless noted

With `OC1CCc2c(-c3ccc4ncnc(N5CCc6cc(F)c(Cl)cc65)c4c3)cncc21` (stereo not drawn), the growth with BT-549 breast is 46.5%; in the assay on MDA-MB-435 melanoma it was 62.7%; with SW-620 colon, 85.1%; in the assay with MCF7 breast, 23.4%; with HCT-116 colon, 66.9%; in the assay with HCC-2998 colon it was 72.1%. In addition, the growth with KM12 colon is 66.2%.

`O=C1Nc2cc(Cl)ccc2/C1=C\c1ccc(OCc2ccc(Br)cc2F)cc1`: the growth was -69.3% (active) in the assay with BT-549 breast; -37.7% (active) with MDA-MB-435 melanoma; -49.7% (active) in the assay on SW-620 colon; 9.35% (active) in the assay with MCF7 breast; -95% (active) in the assay with HCT-116 colon; 17% in the assay on HCC-2998 colon. Besides, in the assay with KM12 colon, the growth was -31.9% (active).

In the case of `CCOc1ccc([C@H]2C(C(=O)c3ccc(Cl)cc3)C3(N[C@@H]2c2ccccc2)C(=O)Nc2ccc(Br)cc23)cc1` (stereo partly drawn), the growth is 71.9% in the assay with BT-549 breast; 28.5% in the assay with MDA-MB-435 melanoma; 24.6% with SW-620 colon; 9.08% (active) with MCF7 breast; 4.78% (active) with HCT-116 colon; 0.672% (active) with HCC-2998 colon. Also, the growth with KM12 colon is -10.8% (active).

Regarding `CC(=NNc1ncnc2ccccc12)c1ccc(S(C)(=O)=O)cc1`, the growth is 105% with BT-549 breast; 106% in the assay on MDA-MB-435 melanoma; 104% in the assay with SW-620 colon; 87.5% in the assay with MCF7 breast; 100% in the assay on HCT-116 colon; 111% with HCC-2998 colon. Also, the growth with KM12 colon was 102%.

Regarding `Cc1c(NC(=O)CSc2nc3sc4c(c3c(=O)n2-c2ccc(Cl)cc2)CCCC4)c(=O)n(-c2ccccc2)n1C`, the growth is 93.2% with BT-549 breast; 88.3% in the assay on MDA-MB-435 melanoma; 90.6% with SW-620 colon; 77.3% in the assay with MCF7 breast; 107% in the assay on HCT-116 colon; 110% in the assay on HCC-2998 colon. In the assay with KM12 colon, the growth is 98.7%.

As to `COc1ccc(-c2csc(N/N=C/c3c(-c4ccc(S(C)(=O)=O)cc4)nc4ccccn34)n2)cc1`, the growth is 115% in the assay on BT-549 breast; 101% with MDA-MB-435 melanoma; 107% in the assay on SW-620 colon; 89.1% in the assay on MCF7 breast; 104% with HCT-116 colon; 115% in the assay on HCC-2998 colon. Besides, the growth with KM12 colon was 103%.

In the case of `Cc1cccc2sc(/N=C(\N)C(Cl)(Cl)Cl)nc12`, the growth in the assay with BT-549 breast is 117%; with MDA-MB-435 melanoma it was 103%; with SW-620 colon, 103%; in the assay with MCF7 breast, 85%; with HCT-116 colon, 101%; in the assay on HCC-2998 colon it was 111%. Further, the growth with KM12 colon is 97.5%.

As to `COc1ccccc1/C=C/C=N/NC1=NC2C(S1)N(C)C(=O)N2C` (stereo not drawn), the growth was 67.8% in the assay on BT-549 breast; -57.1% (active) in the assay on MDA-MB-435 melanoma; 20.9% with SW-620 colon; 19.9% in the assay on MCF7 breast; 35.9% with HCT-116 colon; 68.3% in the assay on HCC-2998 colon. Besides, the growth in the assay on KM12 colon is 18.2%.

As to `COc1cc(N=Cc2sc(Nc3nccs3)nc2O)cc(OC)c1OC`, the growth was 93.6% in the assay on BT-549 breast; 87.9% in the assay with MDA-MB-435 melanoma; 97.3% with SW-620 colon; 71.5% with MCF7 breast; 94.2% in the assay on HCT-116 colon; 111% in the assay on HCC-2998 colon. Also, in the assay on KM12 colon, the growth was 89.9%.

With `COc1ccc(NC(=O)c2sc3nc(-c4cnccn4)cc(-c4cccs4)c3c2N)cc1`, the growth was 42.4% in the assay with BT-549 breast; 71.5% in the assay on MDA-MB-435 melanoma; 65.2% with SW-620 colon; 57.4% in the assay on MCF7 breast; 61.9% with HCT-116 colon; 67.5% in the assay with HCC-2998 colon. Moreover, the growth with KM12 colon was 61%.

As to `C#Cc1nc(C2=C(C)C(=N\O)/C(=N/O)C2)cs1`, the growth is 105% with BT-549 breast; 93.7% in the assay on MDA-MB-435 melanoma; 109% in the assay with SW-620 colon; 72.5% in the assay with MCF7 breast; 87.3% in the assay on HCT-116 colon; 113% in the assay on HCC-2998 colon. In addition, the growth with KM12 colon was 67.1%.

As to `NC(=O)c1cc(-c2ccc3ncnc(N4CCc5cc(F)c(Cl)cc54)c3c2)cnc1N`, the growth is -13.5% (active) with BT-549 breast; 25.2% in the assay on MDA-MB-435 melanoma; 35.9% with SW-620 colon; 11% in the assay on MCF7 breast; 19.3% with HCT-116 colon; 37.5% in the assay with HCC-2998 colon. The growth with KM12 colon is 29.9%.

Turning to `C=CCn1c(SCC(=O)c2ccccc2)nnc1-c1c[nH]c2ccccc12`, the growth with BT-549 breast was 109%; with MDA-MB-435 melanoma, 105%; with SW-620 colon, 96.1%; with MCF7 breast it was 97.2%; in the assay on HCT-116 colon it was 97.5%; with HCC-2998 colon, 111%. In addition, the growth in the assay on KM12 colon was 112%.

In the case of `Cn1cc(-c2cc(N)n3nc(-c4cn(C)c5ccc(Br)cc45)cc3n2)c2cc(Br)ccc21`, the growth in the assay with BT-549 breast was 105%; with MDA-MB-435 melanoma, 30.8%; in the assay on SW-620 colon, 1.21% (active); in the assay with MCF7 breast, 1.35% (active); with HCT-116 colon, 57%; in the assay on HCC-2998 colon, 82.5%. Further, the growth with KM12 colon was 64.8%.

For the compound `Cn1c(SCC(=O)Nc2ccc(-c3nc4ccc([N+](=O)[O-])cc4[nH]3)cc2)nc2ccccc2c1=O`, the growth in the assay with BT-549 breast is 27.8%; with MDA-MB-435 melanoma, 93.4%; in the assay on SW-620 colon, 87.3%; in the assay with MCF7 breast, 45.3%; in the assay on HCT-116 colon, 70.9%; with HCC-2998 colon, 84.6%. Also, the growth with KM12 colon was 65.5%.

Turning to `COc1cc(/C=C/C(=O)c2ccc(Cl)cc2)ccc1Oc1nc(NCCO)nc(N2CCOCC2)n1`, the growth in the assay on BT-549 breast is 100%; in the assay with MDA-MB-435 melanoma, 109%; in the assay on SW-620 colon it was 72.4%; in the assay on MCF7 breast, 67%; with HCT-116 colon, 93.1%; with HCC-2998 colon, 100%. For the same compound, the growth in the assay on KM12 colon is 106%.

Consider `CCOC(=O)c1c(Nc2ccccc2)nn2c(N)c(C#N)c(-c3ccc(Cl)cc3)nc12`, for which the growth is 96.7% with BT-549 breast; 70.3% with MDA-MB-435 melanoma; 65.8% in the assay with SW-620 colon; 65.2% with MCF7 breast; 59.9% in the assay on HCT-116 colon; 83.5% in the assay on HCC-2998 colon. Moreover, in the assay with KM12 colon, the growth is 64.1%.

As to `Cn1cc(-c2cc(N)n3nc(-c4cn(C)c5ccc(F)cc45)cc3n2)c2cc(F)ccc21`, the growth with BT-549 breast was 77.5%; with MDA-MB-435 melanoma, 5.54% (active); with SW-620 colon it was -36.6% (active); in the assay on MCF7 breast, 10%; with HCT-116 colon, -92.8% (active); in the assay on HCC-2998 colon, 1.23% (active). Further, in the assay with KM12 colon, the growth is 6.56% (active).

Regarding `O=c1[nH]c2ccc(Cl)cc2cc1CSc1ccccc1Nc1nccc(-c2ccc(Cl)cc2)n1`, the growth in the assay with BT-549 breast was 113%; in the assay on MDA-MB-435 melanoma, 96.8%; in the assay on SW-620 colon, 91.9%; in the assay with MCF7 breast, 70.3%; in the assay with HCT-116 colon, 90.4%; in the assay with HCC-2998 colon, 119%. Also, in the assay with KM12 colon, the growth is 92%.

For `O=C1Nc2cc(Cl)ccc2/C1=C\c1ccc(OCc2ccc([N+](=O)[O-])cc2)cc1`, the growth was 77.5% in the assay on BT-549 breast; 80.2% in the assay with MDA-MB-435 melanoma; 76.8% with SW-620 colon; 61.3% in the assay with MCF7 breast; 68.2% with HCT-116 colon; 82.8% in the assay with HCC-2998 colon. Also, the growth in the assay with KM12 colon was 64.6%.

Regarding `Cc1nc(-c2cc3ccccc3oc2=O)ccc1C(=O)/C=C/c1ccc(N2CCOCC2)cc1`, the growth with BT-549 breast is 76.9%; with MDA-MB-435 melanoma, -21.1% (active); with SW-620 colon, 83.5%; in the assay on MCF7 breast, 51.6%; with HCT-116 colon, 89.1%; with HCC-2998 colon, 83.9%. Moreover, in the assay with KM12 colon, the growth is 68.9%.

`Cn1ccnc1C(=O)/C=C/c1ccc(NC(=O)Nc2ccc(Cl)cc2)cc1`: the growth in the assay on BT-549 breast was 63.6%; with MDA-MB-435 melanoma, 75%; in the assay on SW-620 colon it was 71%; in the assay with MCF7 breast, 38.1%; with HCT-116 colon it was 25%; in the assay on HCC-2998 colon, 90.2%. The growth in the assay on KM12 colon is 49.6%.

In the case of `Cc1cc(C(=O)Nc2sc3c(c2C(N)=O)CCC(=O)C3)ccc1OCCN1CCCCC1`, the growth was 129% in the assay on BT-549 breast; 103% in the assay with MDA-MB-435 melanoma; 86.5% in the assay on SW-620 colon; 95.3% with MCF7 breast; 84.1% in the assay with HCT-116 colon; 88.7% in the assay with KM12 colon.

With `O=C(N/N=C/c1ccc(Br)s1)c1[nH]c2ccc(Br)cc2c1-c1ccccc1`, the growth with BT-549 breast is -11.8% (active); with MDA-MB-435 melanoma it was -5.5% (active); in the assay on SW-620 colon, 23.6%; with MCF7 breast it was 7.06% (active); with HCT-116 colon, -14.2% (active); in the assay with HCC-2998 colon, 20.5%. Besides, the growth with KM12 colon is 8.2% (active).

On to `COc1cccc(NC2=CC(=O)C(C)=C(C)C2=O)c1`, for which the growth was 127% in the assay with BT-549 breast; 7.25% (active) in the assay on MDA-MB-435 melanoma; 102% in the assay with SW-620 colon; 64.1% with MCF7 breast; 10.5% in the assay on HCT-116 colon; 98.4% in the assay on KM12 colon.
